Experimental data published in PubChem BioAssay.
Where “and” joins values, the source holds several entries; their conditions need not be identical. Identical values can stand only once. Records with an inconclusive call do not appear. Calls of active or inactive are those of the source.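 Rule for the calls, unless noted: active = normalized viability below 100% at a tested concentration; inactive = the rest.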

Key:
[1] = growth inhibition of DIPG glioma cells, dose response, cell-based, SU-DIPG-XVII, MIPE5.0, CellTiter-Glo, qHTS (AID 1347060; cut-off not given, nearly all actives have AC50 up to about 26 µM); details: SU-DIPG-XVII viability, CellTiter-Glo ATP luminescence
[2] = growth inhibition of DIPG glioma cells, dose response, cell-based, SU-DIPG-XIII, MIPE5.0, CellTiter-Glo, qHTS (AID 1347064; cut-off not given, nearly all actives have AC50 up to about 23 µM); details: SU-DIPG-XIII viability, CellTiter-Glo ATP luminescence
[3] = viability loss in pontine glioma line – cell-based, SU-DIPG-XXV, MIPE5.0, CellTiter-Glo, qHTS, dose response (AID 1347065; cut-off not given, nearly all actives have AC50 up to about 26 µM;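 note: cells exposed to compound for 48 hours before ATP readout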); details: CellTiter-Glo ATP luminescence
[4] = SU-DIPG-VI glioma cell viability, MIPE4.0 library, CellTiter-Glo luminescence, qHTS (AID 1347066; cut-off not given, nearly all actives have AC50 up to about 30 µM;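 note: cells exposed to compound for 48 hours before readout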); details: CellTiter-Glo ATP luminescence
[5] = JHH-DIPG-1 glioma cell viability, MIPE5.0 library, CellTiter-Glo luminescence, qHTS (AID 1347067; cut-off not given, nearly all actives have AC50 up to about 26 µM;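 note: cells exposed to compound for 48 hours before readout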); details: JHH-DIPG-1 glioma viability, CellTiter-Glo ATP luminescence
[6] = SU-DIPG-XXV glioma cell viability, MIPE5.0 library, qHTS (AID 1347068; cut-off not given, nearly all actives have IC50 up to about 30 µM)
[7] = sensitizers of A549 cells to miR-34 induction, primary screen, imaging, A549 dox-inducible miR-34, nuclei and caspase counts (AID 1347080;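 active = compounds whose cell count with miR-34 switched on is under 0.7 times the count with it off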); details: A549 miR-34 inducible, Hoechst nuclei count, 48 h
[8] = modifiers of HSF1 nuclear foci, imaging, Selleck Cancer Library (AID 1347162; in the data active = plate-normalised HSF1 focus index below about 0.46); details: human cells, at 10 µM; SSMD: measured here: HSF1 foci SSMD mean; cell count: measured here: cell number; plate-normalised HSF1 focus index: stronger effect = lower value
[9] = survival rescue of mitochondrial mutant cells in low glucose, primary screen, MELAS cybrids, Rieske KO mouse fibroblasts, CellTiter-Glo (AID 1508586;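 active = mean z-score across replicates of 1.96 or higher in either the MELAS or the Rieske mutant cell line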;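 note: z relative to plate mean and SD of compound and empty wells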)
[10] = ovarian cancer cell viability with rucaparib, profiling panel, oncology-focused library, rucaparib conditional (AID 1508598); details: patient-derived ovarian cancer cells, CellTiter-Glo viability, 144 h, stronger effect = lower value
[11] = LFS_MB_P medulloblastoma growth inhibition, cell-based, chromothripsis tumors, cisplatin or BGB combos (AID 1671449; in the data active = inhibition above about 80%;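 note: cells exposed for 96 hours; 0% = vehicle DMSO and 100% = killing by high DMSO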); details: LFS_MB_P medulloblastoma cells
[12] = HDN33 neuroblastoma growth inhibition, cell-based, chromothripsis tumors, cisplatin or BGB combos (AID 1671450; in the data active = inhibition above about 80%;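 note: cells exposed to compound for four days; 0% = vehicle DMSO and 100% = cell killing by high DMSO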); details: HDN33 neuroblastoma cells, stronger effect = higher value

NC(=O)c1ccc(I)c([N+](=O)[O-])c1
6.61% and -13.4%: inhibition ([12]; cisplatin combo, at 5 µM)
-10.7% and -15.7%: inhibition ([11]; measured here: combination with cisplatin, at 5 µM, stronger effect = higher value)
8450: cell count ([7]; measured here: total cells without miR-34 induction)
active: viability ([10]; at 0.000305 µM, OCI-P5x cells, with rucaparib 20 µM, 100% = cells with rucaparib alone) 98.3% | viability ([10]; at 0.000305 µM, OCI-P5x cells, without rucaparib) 94.7% | viability ([10]; at 0.00122 µM, OCI-P5x cells, without rucaparib) 97.6% | viability ([10]; at 0.0195 µM, OCI-P5x cells, without rucaparib) 95.1% | viability ([10]; at 0.0781 µM, OCI-P5x cells, with rucaparib 20 µM, 100% = cells with rucaparib alone) 97.2% | viability ([10]; at 0.313 µM, OCI-P5x cells, without rucaparib) 88.7% | viability ([10]; at 1.25 µM, OCI-P5x cells, with rucaparib 20 µM, 100% = cells with rucaparib alone) 94.9% | viability ([10]; at 1.25 µM, OCI-P5x cells, without rucaparib) 94.9% | viability ([10]; at 5 µM, OCI-P5x cells, without rucaparib) 91.7%
0.628: z-score ([9]; Rieske KO mouse fibroblast survival, CellTiter-Glo 72 h)
-54.2% and -27.9%: inhibition ([11]; measured here: combination with cisplatin, at 0.5 µM, stronger effect = higher value)
5% and -21.1%: inhibition ([11]; measured here: combination with BGB IC40, at 0.05 µM)
-7.86% and -37.5%: inhibition ([11]; measured here: combination with BGB IC40, at 0.005 µM)
7270: cell count ([7]; measured here: total cells with miR-34 induction, stronger effect = lower value)
inactive: outcome [1] | outcome [2] | outcome [3] | outcome [4] | outcome [5] | outcome [6] | fold change ([7]; stronger effect = lower value, cell number ratio, induced over uninduced) 0.861 | plate-normalised HSF1 focus index [8] 1.07 | z-score ([9]; MELAS cybrid survival, CellTiter-Glo 48 h, stronger effect = higher value) -0.444 | viability ([10]; at 0.000305 µM, OCI-C5x cells, with rucaparib 10 µM, 100% = cells with rucaparib alone) 109% | viability ([10]; at 0.000305 µM, OCI-C5x cells, without rucaparib) 119% | viability ([10]; at 0.00122 µM, OCI-C5x cells, with rucaparib 10 µM, 100% = cells with rucaparib alone) 110% | viability ([10]; at 0.00122 µM, OCI-C5x cells, without rucaparib) 116% | viability ([10]; at 0.00122 µM, OCI-P5x cells, with rucaparib 20 µM, 100% = cells with rucaparib alone) 102% | viability ([10]; at 0.00488 µM, OCI-C5x cells, with rucaparib 10 µM, 100% = cells with rucaparib alone) 113% | viability ([10]; at 0.00488 µM, OCI-C5x cells, without rucaparib) 127% | viability ([10]; at 0.00488 µM, OCI-P5x cells, with rucaparib 20 µM, 100% = cells with rucaparib alone) 101% | viability ([10]; at 0.00488 µM, OCI-P5x cells, without rucaparib) 102% | viability ([10]; at 0.0195 µM, OCI-C5x cells, with rucaparib 10 µM, 100% = cells with rucaparib alone) 127% | viability ([10]; at 0.0195 µM, OCI-C5x cells, without rucaparib) 126% | viability ([10]; at 0.0195 µM, OCI-P5x cells, with rucaparib 20 µM, 100% = cells with rucaparib alone) 103% | viability ([10]; at 0.0781 µM, OCI-C5x cells, with rucaparib 10 µM, 100% = cells with rucaparib alone) 119% | viability ([10]; at 0.0781 µM, OCI-C5x cells, without rucaparib) 117% | viability ([10]; at 0.0781 µM, OCI-P5x cells, without rucaparib) 102% | viability ([10]; at 0.313 µM, OCI-C5x cells, with rucaparib 10 µM, 100% = cells with rucaparib alone) 115% | viability ([10]; at 0.313 µM, OCI-C5x cells, without rucaparib) 117% | viability ([10]; at 0.313 µM, OCI-P5x cells, with rucaparib 20 µM, 100% = cells with rucaparib alone) 101% | viability ([10]; at 1.25 µM, OCI-C5x cells, with rucaparib 10 µM, 100% = cells with rucaparib alone) 114% | viability ([10]; at 1.25 µM, OCI-C5x cells, without rucaparib) 122% | viability ([10]; at 5 µM, OCI-C5x cells, with rucaparib 10 µM, 100% = cells with rucaparib alone) 102% | viability ([10]; at 5 µM, OCI-C5x cells, without rucaparib) 122% | viability ([10]; at 5 µM, OCI-P5x cells, with rucaparib 20 µM, 100% = cells with rucaparib alone) 110% | inhibition ([11]; at 0.5 µM, stronger effect = higher value) -30.4% and -3.77% | inhibition ([12]; at 0.5 µM) 0.82% and -18.3%
6730: cell count [8]
11.8% and -4.71%: inhibition ([11]; measured here: combination with BGB IC20, at 0.005 µM)
0.928: fold change ([7]; measured here: relative caspase fold change +Dox/-Dox)
1.45: SSMD [8]
-4.77% and -10.4%: inhibition ([12]; measured here: with BGB IC20 combination, at 0.5 µM)
13.3% and -25.3%: inhibition ([12]; BGB combo, at 5 µM)
